Test results as given in PubChem BioAssay (NCATS).
Records with an inconclusive call do not appear. A number with no mark means an inactive call. Active and inactive are the calls of the source. The call rests on the fitted dose curve; in most records, active means well fitted inhibition curve with a large enough effect; inconclusive means small, poorly fitted or top-dose-only effect; inactive means flat fitted curve, though single readings scatter.

Assay: P-glycoprotein substrates identified in KB-8-5-11 adenocarcinoma cell line, qHTS therapeutic library screen (AID 1346987); further: nearly all actives have a fitted effect of over 65% in size
Settings: KB-8-5-11 (P-gp overexpressing) viability, CellTiter-Glo, 72 h; series mostly up to 44.5 µM; activity change, negative = cytotoxicity: at the top concentration
In short: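 In this qHTS, P-gp-rich KB-8-5-11 cells received library compounds across a concentration range. Viability was quantified by luminescence after 72 h at 37 degree C.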
On the % scale 0 is the no-effect control and ±100 the full control effect.

Row | SMILES | activity change, negative = cytotoxicity | outcome
1 | C[C@@H]1CCC2C(C)(C)[C@H](O)[C@H](O)C[C@]2(C)[C@@]12Cc1c(O)cc3c(c1O2)CN(CCCC(=O)O)C3=O (some centres not stated) | 1.51% [at 17.3 µM] | 
2 | COc1ccc(Oc2c(Cl)cnn(C3c4ccccc4-c4ccccc43)c2=O)cc1 | -17.4% | 
3 | CCC1OC(=O)C(C)CC(C)C(=O)/C(C)=C/C(C)C(=O)/C=C/C1(C)O (configuration not stated) | 8.17% | 
4 | CC(C)C1C(OC(=O)/C=C/c2ccccc2)CC2(C)OC2CCC2(C)OC2C1O (configuration not stated) | -0.3% | 
5 | CC(=O)OC[C@]12[C@@H](OC(=O)c3ccoc3)C[C@@H]3[C@@H](OC(C)=O)[C@]1(OC3(C)C)[C@@](C)(O)C[C@H](OC(=O)c1ccoc1)[C@@H]2OC(=O)c1ccoc1 | -11.7% [at 17.3 µM] | 
6 | Cc1c(Cc2ccc3ccccc3n2)c2cc(F)ccc2n1CC(=O)O |  | inactive
7 | C/C=C1/CC2C(=O)Nc3cc(O)c(OC)cc3C(=O)N2C1 (configuration not stated) |  | inactive
8 | O=C(O)/C=C/c1ccc2occc2c1O[C@@H]1O[C@H](CO)[C@@H](O)[C@H](O)[C@H]1O | 3.22% | 
9 | CC1=CCC2C(C)(C)CCCC2(C)C1CC12OC1C(O)C(CO)=CC2O (configuration not stated) | 8.9% | 
10 | C/C=C1\[C@H](O[C@@H]2O[C@H](CO)[C@@H](O)[C@H](O)[C@H]2O)OC=C(C(=O)OCCc2ccc(O)cc2)[C@H]1CC(=O)OCCc1ccc(O)cc1 | -6.12% [at 17.3 µM] | 
11 | COc1cc(C(=O)OC[C@@]2(O)CO[C@@H](O[C@H]3[C@H](Oc4ccc(O)cc4)O[C@H](CO)[C@@H](O)[C@@H]3O)[C@@H]2O)cc(OC)c1O | 9.54% [at 17.3 µM] | 
12 | O=C(O)c1ccnc2cc(C(OCC3CCC(F)(F)CC3)c3ccccc3Cl)[nH]c12 (configuration not stated) | 8.48% | 
13 | Oc1ccc(CC2NCCc3cc(O)c(O)cc32)cc1 (configuration not stated) |  | inactive
14 | O=C(CC1CC(c2ccc(F)cc2F)=NO1)N1CCOCC1 (configuration not stated) | -6.81% | 
15 | C/C(=C\CCC(C)(C)O)CCO[C@@H]1O[C@H](CO[C@@H]2O[C@@H](C)[C@H](O)[C@@H](O)[C@H]2O)[C@@H](O)[C@H](O)[C@H]1O | 8.58% [at 17.3 µM] | 
16 | C=CC(C)(O)CC/C=C(\C)C1CC=C(C)C(=O)O1 (configuration not stated) | 5.5% | 

Row | SMILES | activity change, negative = cytotoxicity | outcome
17 | Cc1ccc(Cl)cc1N(CC(=O)Nc1c(F)cccc1F)S(C)(=O)=O | -1.26% | 
18 | CN1CCN(c2nc(-c3ccc(C(=O)NC4(C(=O)NCC#N)CCCCC4)cc3)cs2)CC1 | 6.11% | 
19 | C/C=C(\C)C1C(C)=CC2CCC(OS(=O)(=O)O)C(C)C2C1/C=C/C=C/C(=O)O (configuration not stated) | 6.83% [at 17.3 µM] | 
20 | C=C(CCO)C(=O)OCC1OCC(OC(=O)C(=C)CCO[C@@H]2O[C@H](CO)[C@@H](O)[C@H](O)[C@H]2O)C(O)C1O (some centres not stated) | 2.76% [at 17.3 µM] | 
21 | CC(O)C/C=C/C=C/C(=O)OC1C=C2COC(=O)C2(O)C2(C)CCCC(C)(C)C12 (configuration not stated) | 9.95% | 
22 | CC1(C)CC[C@]2(C(=O)O[C@@H]3O[C@H](CO)[C@@H](O)[C@H](O)[C@H]3O)CC[C@]3(C)C(=CCC4[C@@]5(C)C[C@@H](O)[C@H](O)[C@@](C)(CO)C5[C@H](O)C[C@]43C)C2C1 (some centres not stated) | -2.73% [at 17.3 µM] | 
23 | COc1ccc(CC(NC(C)=O)C(=O)O)cc1 (configuration not stated) |  | inactive
24 | CCc1cc(CC[C@]2(C3CCCC3)CC(O)=C(Cc3nc4nc(C)cc(C)n4n3)C(=O)O2)cc(CC)n1 | -5.48% | 
25 | CC1(C)CC(NC(=O)C(=O)Nc2ccc(Cl)cc2)CC(C)(C)N1 | 4.78% | 
26 | CC(O)C1CCC2C3CCC4CC(OC5OC(C(=O)O)C(O)C(O)C5O)CCC4(C)C3CCC12C (configuration not stated) | -6.91% | 
27 | CC(CCO)CCC1C2(C)CCCC(C)(C)C2CC[C@@]1(C)O (some centres not stated) | -0.987% | 
28 | O=C(OC[C@H]1O[C@H](O[C@]2(CO)O[C@H](CO)[C@@H](O)[C@@H]2O)[C@H](O)[C@@H](O)[C@@H]1O)c1ccc(O)cc1 | 4.84% [at 17.3 µM] | 
29 | C=C1CC[C@@]2(OC1)O[C@H]1CC3C4CC=C5C[C@@H](O[C@@H]6O[C@@H](C)[C@H](O)[C@@H](O)[C@H]6O)C[C@@H](O[C@@H]6O[C@H](C)[C@H](O)[C@H](O)[C@H]6O[C@@H]6O[C@@H](C)[C@H](O)[C@@H](O)[C@H]6O)[C@]5(C)C4CC[C@]3(C)[C@H]1[C@@H]2C (some centres not stated) | 5.67% [at 9.29 µM] | 
30 | COc1ccccc1CN[C@H]1CCCN[C@H]1c1ccccc1 | -9.07% | 
31 | CC(=O)O[C@H]1[C@H](OC(=O)C(C)C)[C@]2(C)OC3(CC[C@]2(C)[C@H]2CCC[C@]4(CO4)[C@]12C)COC(=O)C3 (some centres not stated) |  | inactive [at 17.3 µM]
32 | C[C@]12CC[C@@H]3c4ccc(O)cc4CC[C@H]3[C@@H]1C[C@@H](O[C@@H]1O[C@H](C(=O)O)[C@@H](O)[C@H](O)[C@H]1O)[C@@H]2O | -0.407% | 
